Source: ChEMBL document CHEMBL3988442, “University of Dundee, Small-Polar-MMV Screening Library” (2021)
For some assays here: Potency and affinity values are given separately.

Columns and labels:
Design in all cases: scale not given: direction of the effect not stated beside the values
[1] = target: Protein translocase subunit SecA (Escherichia coli (strain K12)) (UniProt P10408); assay: Assay to Identify E. coli SecA ATPase Inhibitors; type: functional; details: 30 µM
[2] = target: T1, Ubiquitin-activating enzyme e1, putative (Leishmania donovani (strain BPK282A1)) (UniProt E9BSI1); assay: Leishmania donovani Ubiquitin Activating Enzyme (LdE1); type: functional; details: 30 µM
T1 sequence (whole entry): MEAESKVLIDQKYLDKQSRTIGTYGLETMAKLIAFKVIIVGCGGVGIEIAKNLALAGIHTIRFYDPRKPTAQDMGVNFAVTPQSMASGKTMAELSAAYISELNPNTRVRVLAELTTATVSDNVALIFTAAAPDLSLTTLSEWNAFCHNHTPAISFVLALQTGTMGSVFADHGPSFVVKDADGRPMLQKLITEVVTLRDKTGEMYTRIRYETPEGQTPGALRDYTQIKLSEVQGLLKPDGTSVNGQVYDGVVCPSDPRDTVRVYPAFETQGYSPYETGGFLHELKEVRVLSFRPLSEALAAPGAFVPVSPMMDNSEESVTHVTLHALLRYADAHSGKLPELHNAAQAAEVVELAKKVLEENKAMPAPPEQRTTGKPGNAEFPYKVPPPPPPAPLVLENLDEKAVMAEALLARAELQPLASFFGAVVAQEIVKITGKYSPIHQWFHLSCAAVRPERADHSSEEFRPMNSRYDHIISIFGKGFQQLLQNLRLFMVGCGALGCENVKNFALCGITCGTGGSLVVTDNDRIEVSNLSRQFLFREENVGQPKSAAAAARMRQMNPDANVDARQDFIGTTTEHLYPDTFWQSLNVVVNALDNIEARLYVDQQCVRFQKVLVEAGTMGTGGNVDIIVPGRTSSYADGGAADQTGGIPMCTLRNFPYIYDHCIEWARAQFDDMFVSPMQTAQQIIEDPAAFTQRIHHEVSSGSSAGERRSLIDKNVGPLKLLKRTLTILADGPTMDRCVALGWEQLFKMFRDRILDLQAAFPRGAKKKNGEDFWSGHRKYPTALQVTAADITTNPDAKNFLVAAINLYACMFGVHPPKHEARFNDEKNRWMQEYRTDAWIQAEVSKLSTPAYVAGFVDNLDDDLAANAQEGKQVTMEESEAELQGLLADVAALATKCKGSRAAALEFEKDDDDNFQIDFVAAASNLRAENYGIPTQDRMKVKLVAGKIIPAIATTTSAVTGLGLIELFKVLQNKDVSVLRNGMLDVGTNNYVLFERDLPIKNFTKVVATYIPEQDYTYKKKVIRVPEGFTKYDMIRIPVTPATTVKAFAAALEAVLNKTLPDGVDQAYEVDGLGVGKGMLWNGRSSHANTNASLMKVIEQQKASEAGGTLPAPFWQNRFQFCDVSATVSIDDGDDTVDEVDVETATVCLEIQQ

[3] = target: AMP-activated protein kinase, AMPK (Homo sapiens) (UniProt P54646+O43741+P54619+Q9UGJ0+Q9Y478+Q13131+Q9UGI9); assay: AMP-dependent Kinase enzyme assay. An in vitro enzyme assay that detects ADP turnover that is directly proportional to AMPK activity. This uses naive AMPK that is activated during the assay with MK-8722; type: functional; details: 30 µM
[4] = target: Sialic acid-binding Ig-like lectin 9 (Homo sapiens) (UniProt Q9Y336); assay: Hs-Siglec9 ALPHAscreen SOP 20170721; details: 10 µM
Trypanosoma cruzi = assay: Trypanosoma cruzi phosphomannomutase and mannose-1-phosphate guanylyltransferase assay; type: functional; details: 10 µM
[5] = target: T2, Arginase-2, mitochondrial (Homo sapiens) (UniProt P78540); assay: in vitro enzyme assay to detect the production of urea directly proportional to the activity of Arginase II; type: functional; details: 33.3 µM; further: in the data most compounds retested in dose-response had high values
T2 sequence (whole entry): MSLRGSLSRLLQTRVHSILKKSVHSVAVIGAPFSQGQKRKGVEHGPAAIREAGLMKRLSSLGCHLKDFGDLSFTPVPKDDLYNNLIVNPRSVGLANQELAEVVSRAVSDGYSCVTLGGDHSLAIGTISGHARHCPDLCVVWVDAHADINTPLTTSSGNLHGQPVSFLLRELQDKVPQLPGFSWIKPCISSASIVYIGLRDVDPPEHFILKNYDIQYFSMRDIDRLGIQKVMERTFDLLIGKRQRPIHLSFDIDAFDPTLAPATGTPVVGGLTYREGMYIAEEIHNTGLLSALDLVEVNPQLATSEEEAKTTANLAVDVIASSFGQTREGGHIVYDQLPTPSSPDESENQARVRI

[6] = target: T3, Proteasome subunit beta (Trypanosoma cruzi) (UniProt O96673); assay: Trypanosoma cruzi proteasome chymotrypsin-like activity (TcProtChymo) assay.; further: in the data most compounds retested in dose-response had high values; type: functional; details: 9.37 µM
T3 sequence (whole entry): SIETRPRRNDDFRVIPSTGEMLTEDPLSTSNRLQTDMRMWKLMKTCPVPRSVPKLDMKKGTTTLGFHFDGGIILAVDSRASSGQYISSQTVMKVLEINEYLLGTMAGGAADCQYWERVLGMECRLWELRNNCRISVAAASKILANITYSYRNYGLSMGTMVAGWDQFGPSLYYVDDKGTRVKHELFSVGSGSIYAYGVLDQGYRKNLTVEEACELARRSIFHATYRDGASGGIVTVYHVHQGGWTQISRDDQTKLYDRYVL

Homo sapiens = species: Homo sapiens; assay: To identify inhibition of the IFN signalling (Jak-Stat) pathway via expression of an eGFP reporter gene under the control of an IFN-stimulated response element (ISRE) containing MxA promoter.; type: functional; details: 30 µM
[7] = target: T4, Tyrosyl-tRNA synthetase, putative (Trypanosoma cruzi (strain CL Brener)) (UniProt Q4DSP6); assay: Trypanosoma cruzi tyrosyl tRNA synthetase (TcYRS) _High Tyrosine SOP; type: functional; details: 30 µM; further: in the data most compounds retested in dose-response had high values
T4 sequence (whole entry): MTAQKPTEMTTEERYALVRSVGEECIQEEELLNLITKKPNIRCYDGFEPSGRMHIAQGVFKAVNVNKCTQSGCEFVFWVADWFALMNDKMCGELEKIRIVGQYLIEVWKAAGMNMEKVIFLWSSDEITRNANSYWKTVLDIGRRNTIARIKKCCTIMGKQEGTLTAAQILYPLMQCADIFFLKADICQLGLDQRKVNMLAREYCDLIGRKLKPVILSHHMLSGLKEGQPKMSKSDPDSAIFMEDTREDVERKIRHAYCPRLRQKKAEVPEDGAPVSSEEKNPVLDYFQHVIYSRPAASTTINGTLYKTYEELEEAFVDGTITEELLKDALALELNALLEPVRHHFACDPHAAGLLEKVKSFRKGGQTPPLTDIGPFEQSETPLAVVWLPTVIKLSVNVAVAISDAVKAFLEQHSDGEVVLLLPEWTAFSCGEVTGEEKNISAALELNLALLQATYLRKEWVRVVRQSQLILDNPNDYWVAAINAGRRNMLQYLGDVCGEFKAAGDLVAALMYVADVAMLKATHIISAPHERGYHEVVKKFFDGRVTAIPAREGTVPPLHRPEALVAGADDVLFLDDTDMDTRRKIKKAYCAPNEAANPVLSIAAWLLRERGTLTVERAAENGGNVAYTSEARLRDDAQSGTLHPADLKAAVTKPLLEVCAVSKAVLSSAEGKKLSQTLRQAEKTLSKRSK

[8] = target: T4, Tyrosyl-tRNA synthetase, putative (Trypanosoma cruzi (strain CL Brener)); assay: Trypanosoma cruzi tyrosyl tRNA synthetase (TcYRS) SOP; type: functional; details: 30 µM
[9] = target: Chromo domain-containing protein 1 (Saccharomyces cerevisiae (strain ATCC 204508 / S288c) (Baker's yeast)) (UniProt P32657); assay: ScCHD-1 Enzyme Inhibition Assay; type: functional; details: 30 µM; further: in the data most compounds retested in dose-response had high values
Chain of Chromo domain-containing protein 1 (Saccharomyces cerevisiae (strain ATCC 204508 / S288c) (Baker's yeast)) (P32657 whole entry, the tested form may be a part): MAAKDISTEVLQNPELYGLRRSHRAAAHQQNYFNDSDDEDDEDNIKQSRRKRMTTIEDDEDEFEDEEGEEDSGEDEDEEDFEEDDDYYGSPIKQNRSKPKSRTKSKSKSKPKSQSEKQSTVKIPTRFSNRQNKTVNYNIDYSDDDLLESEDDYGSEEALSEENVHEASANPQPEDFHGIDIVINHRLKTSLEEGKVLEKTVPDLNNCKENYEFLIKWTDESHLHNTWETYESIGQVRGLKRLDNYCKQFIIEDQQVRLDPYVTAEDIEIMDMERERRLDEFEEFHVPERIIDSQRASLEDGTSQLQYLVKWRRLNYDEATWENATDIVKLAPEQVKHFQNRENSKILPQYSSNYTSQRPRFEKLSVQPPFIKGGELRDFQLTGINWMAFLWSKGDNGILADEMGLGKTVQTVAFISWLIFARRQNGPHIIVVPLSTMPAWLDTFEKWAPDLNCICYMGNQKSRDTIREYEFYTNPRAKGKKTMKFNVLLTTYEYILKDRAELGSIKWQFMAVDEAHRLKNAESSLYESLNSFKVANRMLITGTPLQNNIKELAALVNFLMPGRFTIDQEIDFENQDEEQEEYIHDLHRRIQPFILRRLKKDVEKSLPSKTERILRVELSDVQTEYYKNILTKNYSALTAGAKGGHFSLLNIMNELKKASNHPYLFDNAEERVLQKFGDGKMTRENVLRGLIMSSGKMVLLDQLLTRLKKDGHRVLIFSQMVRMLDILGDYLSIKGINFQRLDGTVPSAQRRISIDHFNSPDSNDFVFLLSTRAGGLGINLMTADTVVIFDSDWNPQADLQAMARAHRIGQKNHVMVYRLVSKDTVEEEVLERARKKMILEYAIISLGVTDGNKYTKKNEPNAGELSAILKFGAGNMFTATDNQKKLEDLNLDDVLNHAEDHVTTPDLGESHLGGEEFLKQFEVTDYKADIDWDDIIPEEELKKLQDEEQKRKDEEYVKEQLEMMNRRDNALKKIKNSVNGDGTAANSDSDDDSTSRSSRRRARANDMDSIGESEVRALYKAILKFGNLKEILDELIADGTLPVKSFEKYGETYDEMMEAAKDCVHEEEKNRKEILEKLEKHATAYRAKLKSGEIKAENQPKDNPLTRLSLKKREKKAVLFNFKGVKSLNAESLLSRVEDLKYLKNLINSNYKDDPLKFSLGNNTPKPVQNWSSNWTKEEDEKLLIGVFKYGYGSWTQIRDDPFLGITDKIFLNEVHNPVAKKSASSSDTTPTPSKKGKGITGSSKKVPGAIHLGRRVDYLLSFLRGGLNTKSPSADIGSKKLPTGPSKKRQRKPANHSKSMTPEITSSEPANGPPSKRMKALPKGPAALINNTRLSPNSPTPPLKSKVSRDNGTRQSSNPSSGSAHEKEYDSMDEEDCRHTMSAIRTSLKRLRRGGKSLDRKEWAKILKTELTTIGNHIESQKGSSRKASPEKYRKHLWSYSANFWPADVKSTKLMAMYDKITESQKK

Chain of Protein translocase subunit SecA (Escherichia coli (strain K12)) (P10408 whole entry): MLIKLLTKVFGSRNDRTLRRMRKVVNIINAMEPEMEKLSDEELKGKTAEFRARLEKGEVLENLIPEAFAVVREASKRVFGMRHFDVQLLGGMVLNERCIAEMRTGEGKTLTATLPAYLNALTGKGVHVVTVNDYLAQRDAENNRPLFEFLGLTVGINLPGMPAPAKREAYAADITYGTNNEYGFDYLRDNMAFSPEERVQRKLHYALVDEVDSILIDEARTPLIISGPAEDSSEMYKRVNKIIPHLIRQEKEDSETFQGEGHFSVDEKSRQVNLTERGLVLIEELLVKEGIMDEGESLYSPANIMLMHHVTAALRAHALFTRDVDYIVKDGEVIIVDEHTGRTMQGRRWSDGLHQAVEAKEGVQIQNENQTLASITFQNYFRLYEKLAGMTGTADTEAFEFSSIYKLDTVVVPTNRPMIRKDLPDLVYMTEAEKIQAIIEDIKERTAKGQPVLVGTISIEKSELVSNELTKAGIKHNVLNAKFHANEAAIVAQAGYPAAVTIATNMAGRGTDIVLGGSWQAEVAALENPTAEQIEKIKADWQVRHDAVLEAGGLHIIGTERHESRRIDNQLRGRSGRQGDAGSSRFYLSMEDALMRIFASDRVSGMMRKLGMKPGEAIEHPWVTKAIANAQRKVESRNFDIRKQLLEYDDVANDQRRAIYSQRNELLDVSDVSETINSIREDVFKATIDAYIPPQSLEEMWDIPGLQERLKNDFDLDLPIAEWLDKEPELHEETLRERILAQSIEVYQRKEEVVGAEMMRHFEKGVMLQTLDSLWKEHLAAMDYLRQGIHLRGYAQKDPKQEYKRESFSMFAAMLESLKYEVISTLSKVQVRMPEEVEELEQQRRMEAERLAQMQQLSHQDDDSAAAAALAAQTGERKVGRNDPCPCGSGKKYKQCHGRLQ
Chain of Sialic acid-binding Ig-like lectin 9 (Homo sapiens) (Q9Y336 whole entry): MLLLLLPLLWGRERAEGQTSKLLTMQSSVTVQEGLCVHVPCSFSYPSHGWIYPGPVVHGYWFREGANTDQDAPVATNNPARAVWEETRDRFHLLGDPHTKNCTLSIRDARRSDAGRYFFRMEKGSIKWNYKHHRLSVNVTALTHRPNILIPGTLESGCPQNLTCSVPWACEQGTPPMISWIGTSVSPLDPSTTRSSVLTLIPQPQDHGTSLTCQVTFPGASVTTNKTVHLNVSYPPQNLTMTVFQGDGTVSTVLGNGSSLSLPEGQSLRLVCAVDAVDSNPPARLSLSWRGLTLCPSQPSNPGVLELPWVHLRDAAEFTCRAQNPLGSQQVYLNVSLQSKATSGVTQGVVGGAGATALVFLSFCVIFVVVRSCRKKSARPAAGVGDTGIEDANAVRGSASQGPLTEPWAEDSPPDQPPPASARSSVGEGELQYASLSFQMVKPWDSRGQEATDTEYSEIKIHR

SMILES	Percent Effect [1] [%]	Percent Effect [2] [%]	Percent Effect [3] [%]	Percent Effect [4] [%]	Percent Effect (Trypanosoma cruzi) [%]	Percent Effect [5] [%]	Percent Effect [6] [%]	Percent Effect (Homo sapiens) [%]	Percent Effect [7] [%]	Percent Effect [8] [%]	Percent Effect [9] [%]
CNC(=O)CCc1cc(C)nc(C2CCCN2)n1 (stereo unspecified)	-2.12	-1.35	6.23	2.54	-1.78	3.02	5.62	13.2	3.23	-3.9	6.64
Cc1cc2c(=O)n3c(nc2s1)CCN(C(=O)c1cnn(C)c1C)CC3	-6.2	-17.6	6.62	5.04	1.98	-6.26	9.83	13	5.38	11.7	-18.8
COc1c(C2CCCN2C(=O)c2ccc3cc[nH]c3c2)c(C)nn1C (stereo unspecified)	-4	18.2	1.47	-0.102	7.93	-4.42	7.68	3.62	4.76	14.1	-21.5
Cc1cc(C)n(CC2CN(CC(=O)NC3CCCC3)CCO2)n1 (stereo unspecified)	-8.44	7.79	2.32	-3.15	-8.24	-0.712	2.03	32.3	1.94	2.44	-5.73
Cc1nccn1C1CCCN(C(=O)c2cc(O)nc3ccccc23)C1 (stereo unspecified)	-2.57	12.7	-7.86	5.85	-1.98	-4.18	-4.34	-4.23	6.4	13.9	-5.76
Cc1ncccc1OC1(C(=O)NCCCN2CCOCC2)CCNCC1	-0.6	5.41	-5.62	-0.0436	-5.02	1.43	11.2	11	6.88	9.76	-2.8
CC(C)OCc1ccc(CNC(=O)CC(F)(F)F)cc1	-5.75	21.1	-5.14	-0.714	3.83	0.719	3.98	6.56	8.37	23.5	-9.86
Cc1ccc(N2CC3(CCN(C(=O)c4ccoc4)C3)C2)nn1	-2.51	15.6	2.65	11.4	3.64	-143	9.48	0.925	5.38	13.6	-5.33
Cc1ccc(CN2C[C@@H]3COC[C@H](NS(C)(=O)=O)[C@@H]3C2)o1	-3.56	13.3	3.44	-1.89	-4.05	-56.8	7.86	12.6	4.17	15	-6.77
Cc1nc(CN2CCC(C(=O)O)(n3ccc(-c4ccco4)n3)CC2)co1	-6.11	8.22	-0.438	4.25	0	-0.399	12.9	23.4	1.04	3.7	-0.0478
Cc1nc(CN(C)C2CCN(Cc3sc(C)nc3C)C2)no1 (stereo unspecified)	-3.5	7.89	-14.6	4.01	7.38	0	20.6	2.16	4.43	11.1	-3.08
COc1cccc(C)c1C(=O)N1C[C@@H](CN(C)C)[C@@H](CO)C1	-3.79	5.2	-2.32	7.05	2.26	-2.76	9.15	-12.3	6.45	11.1	-0.303
CCc1ncc2c(n1)CN(CC(=O)NCCOc1ccccc1)CC2	-4.72	7.89	-23.5	-1.72	1.21	-1.44	-5.84	-22.3	11.3	6.17	1.38
Cc1ncnc2c1CCN(Cc1cccs1)CC2	-2.76	8	10	-1.57	-6.18	-55.7	-1.2	10.4	8.33	7.5	-6.96
O=C(CCNc1ncccn1)NCCOc1ccc2c(c1)CCC2	-3.51	15.8	-0.433	-5.56	-4.39	-2.52	6.68	1.31	5.42	18.5	-3.74
Cn1ccnc1CN1CCCN(C(=O)c2ccc3c(c2)COC3)CC1	-5.22	18.4	0.632	-6.65	-6.44	3.24	7.7	-1.32	4.43	11.1	-7.65
